Reference: PubChem BioAssay (NCATS)
Results filed as inconclusive are left out. Entries that show only a call come without a potency. Activity calls are given as the source filed them. The call rests on the fitted dose curve; in most records, active means well fitted curve in the direction sought with a large enough effect; inconclusive means small, poorly fitted or top-dose-only effect, or another doubt; inactive means no such curve, though single readings can be large; an effect the other way counts as inactive or inconclusive.
Potency means the concentration at half of the fitted maximal effect.

Experiment: Quantitative high throughput screen for delayed death inhibitors of the malarial parasite plastid, 96 hour incubation (AID 488745); further: nearly all actives have a fitted effect of over 70% in size
Conditions: Plasmodium falciparum growth; series mostly up to 28.7 µM
Summary of the method: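 Two-generation (96 h) exposure of luciferase-reporter P. falciparum in erythrocytes, 2% hematocrit, 0.1% parasitemia final, 37 C, 5% CO2, RPMI 1640 with 0.5% Albumax. Growth inhibition scored by reduced luminescence.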
In the case of `COc1ccccc1N1CCN(CCCCNS(=O)(=O)c2cccc3c(N(C)C)cccc23)CC1`, the Potency is reported as “inactive”.
With `O=C1NC(O)=NC1(c1ccccc1)c1ccccc1` the Potency was “inactive”.
For `O=C(Nc1cccc(C(=O)Nc2ccc(S(=O)(=O)O)c3cc(S(=O)(=O)O)cc(S(=O)(=O)O)c23)c1)Nc1cccc(C(=O)Nc2ccc(S(=O)(=O)O)c3cc(S(=O)(=O)O)cc(S(=O)(=O)O)c23)c1`, the Potency was “inactive”.
In the case of `COc1cccc(OC)c1OCCNCC1COc2ccccc2O1` (stereo unspecified), the Potency is reported as “inactive”.
For `CN=c1nc(-c2ccccc2)n(-c2ccccc2)s1`, the Potency was “inactive”.
With `CC(C)NC[C@H](O)COc1cccc2[nH]ccc12` the Potency was “inactive”.
With `Cc1ccccc1CNc1ncnc2c1ncn2C1OC(CO)C(O)C1O` (stereo unspecified) the Potency was “inactive”.
In the case of `NC(CCCP(=O)(O)O)C(=O)O` (stereo unspecified), the Potency is reported as “inactive”.
For `CN(C)C(N)=NCCC[C@H](N)C(=O)O`, the Potency was “inactive”.
For `O=C(O)CCCC[C@@H]1CCSS1`, the Potency was “inactive”.
For `O=C(O)/C=C/C(O)c1ccc(Cl)cc1` (stereo unspecified), the Potency was “inactive”.
With `CC(C)Cc1ccc([C@H](C)C(=O)O)cc1` the Potency was “inactive”.
For `Ic1ccc(N2CCN(Cc3c[nH]c4ncccc34)CC2)cc1`, the Potency was “inactive”.
In the case of `CC12C(=O)OC(=O)C1(C)C1CCC2O1` (stereo unspecified), the Potency is reported as 3.29 µM (active).
In the case of `CCCCN1CCC(n2c(=O)[nH]c3ccccc32)CC1`, the Potency is reported as “inactive”.
With `Cc1cc(NC(=O)Nc2ccc3c(ccn3C)c2)sn1` the Potency was “inactive”.
For `CCN1/C(=C/C(C)=O)Sc2ccc(OC)cc21`, the Potency was “inactive”.
In the case of `COc1ccccc1CNCCCCCCNCCCCCCCCNCCCCCCNCc1ccccc1OC`, the Potency is reported as 1.04 µM (active).
For `COC1=C(OC)C(=O)c2ccccc2C1=O`, the Potency was “inactive”.
For `N.N.O=C(O)C1(C(=O)O)CCC1.[Pt]`, the Potency was “inactive”.
In the case of `CN1CCc2cc(O)c(O)cc2C(c2ccccc2)C1` (stereo unspecified), the Potency is reported as “inactive”.
For `c1cnc2c(c1)ccc1cccnc12`, the Potency was 1.85 µM (active).
In the case of `O=C(O)[C@@H]1C[C@H](C(=O)O)N1`, the Potency is reported as “inactive”.
With `CCCN(CC1CC1)c1nc(C)nc(Nc2c(Cl)cc(Cl)cc2Cl)c1Cl` the Potency was 2.33 µM (active).

Experiment: Quantitative high throughput screen for delayed death inhibitors of the malarial parasite plastid, 48 hour incubation (AID 488752); further: nearly all actives have a fitted effect of over 65% in size
Conditions: Plasmodium falciparum growth; series mostly up to 28.7 µM
Summary of the method: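 Cultures: infected erythrocytes at final 2% hematocrit and 0.1% parasitemia in Albumax-supplemented RPMI. Parasites express integrated firefly luciferase. Incubation with compound lasts 48 h before luminescent detection of remaining reporter activity.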
With `COc1ccccc1N1CCN(CCCCNS(=O)(=O)c2cccc3c(N(C)C)cccc23)CC1` the Potency was “inactive”.
For `O=C1NC(O)=NC1(c1ccccc1)c1ccccc1`, the Potency was “inactive”.
In the case of `O=C(Nc1cccc(C(=O)Nc2ccc(S(=O)(=O)O)c3cc(S(=O)(=O)O)cc(S(=O)(=O)O)c23)c1)Nc1cccc(C(=O)Nc2ccc(S(=O)(=O)O)c3cc(S(=O)(=O)O)cc(S(=O)(=O)O)c23)c1`, the Potency is reported as “inactive”.
For `COc1cccc(OC)c1OCCNCC1COc2ccccc2O1` (stereo unspecified), the Potency was “inactive”.
For `CC(C)NC[C@H](O)COc1cccc2[nH]ccc12`, the Potency was “inactive”.
For `Cc1ccccc1CNc1ncnc2c1ncn2C1OC(CO)C(O)C1O` (stereo unspecified), the Potency was “inactive”.
In the case of `NC(CCCP(=O)(O)O)C(=O)O` (stereo unspecified), the Potency is reported as “inactive”.
With `O=c1[nH]c2cc(Cl)c(Cl)cc2[nH]c1=O` the Potency was “inactive”.
With `CN(C)C(N)=NCCC[C@H](N)C(=O)O` the Potency was “inactive”.
With `O=C(O)CCCC[C@@H]1CCSS1` the Potency was “inactive”.
For `O=C(O)/C=C/C(O)c1ccc(Cl)cc1` (stereo unspecified), the Potency was “inactive”.
With `CC(C)Cc1ccc([C@H](C)C(=O)O)cc1` the Potency was “inactive”.
With `Ic1ccc(N2CCN(Cc3c[nH]c4ncccc34)CC2)cc1` the Potency was “inactive”.
With `CC12C(=O)OC(=O)C1(C)C1CCC2O1` (stereo unspecified) the Potency was 4.15 µM (active).
In the case of `CCCCN1CCC(n2c(=O)[nH]c3ccccc32)CC1`, the Potency is reported as “inactive”.
In the case of `CCN1/C(=C/C(C)=O)Sc2ccc(OC)cc21`, the Potency is reported as “inactive”.
In the case of `COc1ccccc1CNCCCCCCNCCCCCCCCNCCCCCCNCc1ccccc1OC`, the Potency is reported as 2.94 µM (active).
With `COC1=C(OC)C(=O)c2ccccc2C1=O` the Potency was “inactive”.
In the case of `N.N.O=C(O)C1(C(=O)O)CCC1.[Pt]`, the Potency is reported as “inactive”.
For `c1cnc2c(c1)ccc1cccnc12`, the Potency was 2.94 µM (active).
With `O=C(O)[C@@H]1C[C@H](C(=O)O)N1` the Potency was “inactive”.
For `CCCN(CC1CC1)c1nc(C)nc(Nc2c(Cl)cc(Cl)cc2Cl)c1Cl`, the Potency was 2.62 µM (active).
